Only some compounds are listed: those with a hit (about 6.9% of all), similar ones and a draw of the others.
IL1B secr inh: inflammasome signaling inhibition, IL-1 beta readout; THP-1 LPS/ATP IL-1B secretion, AlphaLISA, 16 h; hits give low values; activity change, % at 57.5 µM; 360,000 tested, 4.7% active; AID 743279; in the data active = activity change below about -50%; inconclusive = mostly about -30% to -49%; note: % is set by controls: 0 for no effect and ±100 for the full control effect
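THP-1 cells pretreated 1 hr with compounds (up to 57.5 uM final), then stimulated with LPS (250 ng/mL final) plus ATP (1.25 mM final); secreted IL-1B measured by AlphaLISA after 16 hr, decreased signal indicating inhibition.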
Giardia kill: kills Giardia lamblia; Giardia lamblia trophozoite viability; activity change, % at 7.66 µM, hits read low; 340,000 tested, 0.15% active; in the data active = activity change below about -80%; inconclusive = between about -30% and that limit;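 note: parasites exposed to compound for two days anaerobically before the ATP read; % is set by controls: 0 for no effect and ±100 for the full control effect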
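Luminescence from cellular ATP indicates surviving trophozoites (100 cells/well) following 48 hrs anaerobic compound treatment at 37 deg C; signal develops 15-30 min at room temperature.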
MCF10A rereplic: DNA re-replication induction in MCF 10a cells. MCF 10A DNA re-replication, Hoechst nuclear intensity, 48 h. Potency, µM (titrated, usually from 46.1 µM), inactives show at the highest dose activity, positive = re-replication, usual class: activators. 350,000 tested, 2.9% active. AID 624296; note: potency is the fitted concentration of half-maximal effect; % of control where 0% means no effect; nearly all actives have a fitted effect of over 50% in size
SW480 rereplic: induces DNA re-replication in SW480 colon adenocarcinoma cells; SW480 DNA re-replication, Hoechst DNA content imaging, 48 h; Potency, µM (highest dose often 46.1 µM), for the others: at the highest dose re-replication activation, most hits filed as activators; 340,000 tested, 1.8% active; AID 624297; note: potency is the fitted concentration of half-maximal effect; % of control where 0% means no effect; nearly all actives have a fitted effect of over 55% in size
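Quantitative HTS format with DMSO vehicle controls; 48 hr drug incubation at 37 C, then 40 min Hoechst staining and scanning imager measurement at 405 nm excitation.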
Vif-APOBEC3G blk: Vif-A3G binding inhibition; Potency, µM (highest dose often 46.1 µM), without a hit: at the top dose activity, negative = active, usual class: inhibitors; AID 602310; 410,000 tested, 0.076% active; HeLa A3G-eYFP + Vif (tagged APOBEC3G with the HIV-1 protein that degrades it), YFP fluorescence, overnight; note: potency is the fitted concentration of half-maximal effect; % is set by controls: 0 for no effect and ±100 for the full control effect; nearly all actives have a fitted effect of over 60% in size
Target sequence (Q9HC16 whole entry, looked up): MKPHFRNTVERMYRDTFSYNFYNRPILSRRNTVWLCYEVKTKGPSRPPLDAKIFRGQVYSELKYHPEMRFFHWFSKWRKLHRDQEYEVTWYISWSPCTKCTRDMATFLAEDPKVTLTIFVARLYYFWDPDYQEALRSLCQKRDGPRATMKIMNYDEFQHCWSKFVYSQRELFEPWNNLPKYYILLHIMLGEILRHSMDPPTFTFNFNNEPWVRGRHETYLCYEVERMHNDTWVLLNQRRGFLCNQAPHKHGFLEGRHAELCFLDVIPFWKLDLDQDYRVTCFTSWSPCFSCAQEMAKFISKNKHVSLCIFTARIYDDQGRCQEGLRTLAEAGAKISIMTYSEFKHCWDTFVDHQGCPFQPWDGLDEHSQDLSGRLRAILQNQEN
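HeLa cells stably expressing Vif and C-terminally eYFP-tagged A3G, seeded overnight at 37 deg C, then exposed to compound by pintool overnight at 37 deg C. Rise in yellow fluorescence (Ex 488/Em 500-530, Acumen) marks blocked Vif-driven A3G degradation.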
Vif-APOBEC3F blk: blocks the Vif interaction with APOBEC3F. HeLa A3F-eYFP + Vif (tagged APOBEC3F with the HIV-1 protein that degrades it), YFP fluorescence increase. Potency, µM (series often up to 46.1 µM), for inactives: at the top dose activity, negative = active. 390,000 tested, 0.2% active; note: potency is the fitted concentration of half-maximal effect; % of control where 0% means no effect; nearly all actives have a fitted effect of over 65% in size
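HeLa cells stably expressing Vif plus C-terminally eYFP-tagged A3F were seeded, incubated overnight at 37 deg C, dosed with compound, incubated overnight again at 37 deg C. Yellow fluorescence (Ex 488/Em 500-530) reported blocked Vif-mediated A3F-eYFP degradation.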
Active calls of the source: *; i = inactive; ? = inconclusive; · = no result shown. Unless noted, calls come from the whole dose curve; as a rule, active = well fitted curve in the direction sought with a large enough effect; inconclusive = small, poorly fitted or top-dose-only effect, or another doubt; inactive = no such curve, though single readings can be large; an effect the other way counts as inactive or inconclusive.

SMILES	IL1B secr inh	Giardia kill	MCF10A rereplic	SW480 rereplic	Vif-APOBEC3G blk	Vif-APOBEC3F blk
O=C1/C(=C/c2ccc(O)cc2)COc2ccccc21	-104*	-21	?	18µM*	-9%	?
O=C1CCC[C@@H]2CC(N(Cc3cc4ccccc4s3)c3ccccc3)C[C@@H]3CCN1[C@H]23 (some centres undefined)	·	·	·	·	0%	·
COc1cccc(-c2sc3ccc(OC)cc3c2C#CC(C)(C)O)c1	-88*	2	?	-6%	-17%	5%
O=C1CCC(C(=O)N2CCOCC2)CN1Cc1ccc(Cl)cc1 (centres undefined)	0	-14	-3%	0%	0%	2%
COc1cc(C(=O)/C=C/Nc2ccc(NC(C)=O)cc2)cc(OC)c1OC	-20	10	13µM*	2%	?	6%
CCc1cc(/C(Cc2ccc3ccccc3n2)=N\O)c(O)cc1O	-101*	0	13%	-6%	-17%	2%
CN(C)c1ccc(S(=O)(=O)N(C)C)cc1NC(=O)Cc1cccc2ccccc12	-52*	-2	-1%	?	-8%	?
Cc1cccc2cc3c(N)c(C(=O)Nc4ccc(N5CCOCC5)cc4)sc3nc12	-60*	3	?	-9%	13µM*	?
Clc1ccc(-c2ccc(/C=N/Nc3cc(N4CCOCC4)nc(N4CCOCC4)n3)o2)cc1	?	-3	?	13µM*	-10%	-20%
CC(C)(C)C1CCc2onc(C(=O)Nc3sc4c(c3C(N)=O)CCCC4)c2C1 (centres undefined)	·	·	·	·	7%	1%
C=CCN1C(=O)/C(=C2/Sc3ccc(OC)cc3N2C)SC1=Nc1ccccc1	19	-11	?	7.3µM*	-5%	-18%
Cc1ccc(NC(=O)c2cnn3c2NC(=C2CC2)C=C3C(F)F)cc1C	·	·	·	·	1%	·
CC(C)(CO)C(O)C(=O)NCCCC(=O)O (centres undefined)	·	·	2%	1%	·	·
COc1ccc(NC(=S)NC23CN4CN(CN(C4)C2)C3)cc1	29	-2	-4%	0.52µM*	0%	1%
COCCNC(=O)C1CC(c2cccc([N+](=O)[O-])c2)=NO1 (centres undefined)	-6	8	13%	?	-1%	-1%
CN(C)CCCN(C(=O)c1ccco1)c1nc2cc3c(cc2s1)OCO3	?	-1	?	?	-4%	-3%
CCCCN(C)CCCNC(=O)c1ccc2nc(N3CCCCC3)sc2c1	·	·	·	·	1%	-5%
COCc1[nH]nc2c1C(c1ccnc3ccccc13)C(C#N)=C(N)O2 (centres undefined)	-25	-2	?	16µM*	1%	5%
COc1cccc(-c2nc(-c3ccc(NC(=O)Cc4ccccc4OC)cc3)no2)c1	-19	6	4%	0%	0%	6%
Clc1ccc(Sc2oc(/C=N/n3cnnc3)cc2Br)cc1	0	12	5%	1%	-4%	0%
O=C(CCl)N(c1ccccc1)c1ccccc1	-108*	-21	?	22%	-14%	14%
O=[N+]([O-])c1ccccc1S(=O)(=O)Nc1ncccn1	?	22	0%	-9%	-2%	10%
COc1cc(OC)cc(C(=O)NCC(=O)NCCN2C(=O)S/C(=C\c3ccc4c(c3)OCO4)C2=O)c1	-54*	1	3%	-20%	-6%	?
CCOC(=O)c1ccc(NC(=O)CNNC(=O)COc2ccccc2C)cc1	-22	-16	?	6%	-1%	4%
CCCN(C(=O)c1cc2c(Cl)nc3ccccc3c2s1)c1cccc(C)c1	·	·	·	·	0%	0%
SMILES	IL1B secr inh	Giardia kill	MCF10A rereplic	SW480 rereplic	Vif-APOBEC3G blk	Vif-APOBEC3F blk
CCCCC(=O)NC(c1ccc(C(C)C)cc1)c1ccc2cccnc2c1O (centres undefined)	120	-5	18µM*	?	0%	-3%
O=c1oc(-c2ccc([N+](=O)[O-])cc2)nc2ccc(O)cc12	-68*	-2	-12%	5%	0%	-13%
COC(=O)Cn1c2ccc(OC)cc2c2nc3ccccc3nc21	20	-20	1%	-2%	-5%	-3%
COCCCNC(=O)c1cc2c(=O)n3cccc(C)c3nc2n(C(C)C)c1=N	-69*	-6	?	2.8µM*	0%	6%
O=C(Nc1ccccc1Sc1ccccc1)c1cnn2c1NC(=C1CC1)C=C2C(F)(F)F	·	8	·	·	·	·
Cc1ccc(NN2C(=O)C=C(c3ccccc3)C2=O)cc1	-28	-20	8.2µM*	8.2µM*	?	0%
Cc1ccccc1-n1cnc2cc(NCc3cccs3)ccc21	-11	12	?	18µM*	-16%	-9%
COC(=O)c1ccc(NCc2cc(O)ccc2O)cc1O	-104*	-16	?	?	?	?
Cn1nc(-c2ccc(OCC(=O)Nc3ccccc3)cc2)c2ccccc2c1=O	-13	4	1%	-12%	-6%	-10%
COc1cc(NC(=O)c2cccc3c2C(=O)N(C2CCCCC2)C3)cc(OC)c1OC	-60*	37	?	8%	-13%	?
CCCc1nc2sc3c(SCC(=O)NCc4ccco4)ncnc3c2c2c1CCC2	-6	3	9.2µM*	15µM*	?	-15%
CC(=O)NCCNC(=O)c1ccc2c(=O)n(CCc3ccccc3)c(=O)[nH]c2c1	·	·	·	·	1%	-3%
COC(=O)C1=C[C@@H](C(=O)OC)[C@@H]2C3=C(C(=O)C2(C)C)[C@H](C)n2c(=O)n(C)c(=O)n2[C@@H]3C1	·	0	·	·	-1%	·
COc1ccc(CCNC(=O)c2ccc(OCc3c(C)noc3C)c(OC)c2)cc1	33	-9	7%	-2%	0%	4%
COc1ccc(C2c3ccc(O)cc3Oc3ncn4nc(-c5ccccn5)nc4c32)cc1OC (centres undefined)	34	-4	0%	2%	-2%	-17%
CCOC(=O)c1ccccc1OCc1cc(C2Nc3ccccc3C(=O)N2c2cccc3ccccc23)ccc1OC (centres undefined)	·	6	·	·	2%	·
CCCCCc1nn2cc(-c3ccccc3)nc2s1	·	·	·	·	3%	5%
Cc1ccc(N(CC(=O)Nc2ccc(Br)cc2)S(=O)(=O)c2cccs2)cc1	·	·	·	·	-1%	3%
Cc1cc(N2CCN(C(c3ccnc4ccccc34)c3nnnn3-c3c(C)cccc3C)CC2)c2ccccc2n1 (centres undefined)	-56*	·	·	·	·	·
O=C(CN1c2cccc3cccc(c23)S1(=O)=O)Nc1ccc(S(=O)(=O)N2CCOCC2)cc1	-21	-2	?	?	-5%	22µM*
Cc1ccc(-c2csc(NC(=O)/C=C/c3cccs3)n2)cc1C	-80*	11	?	10%	-1%	-6%

High-throughput results: PubChem, National Center for Advancing Translational Sciences (NCATS)
